Assay results reported in PubChem BioAssay (EPA / NIEHS).
Results filed as inconclusive are left out. The source made the active and inactive calls. How the source made its calls, unless noted: active means hit-call score of the fitted dose curve at least 0.9, where 1 is the maximum; inactive means score below 0.9.

Experiments:
[1] = read-out: Tumor necrosis factor receptor superfamily member 6 (Homo sapiens) (UniProt P25445); assay: LTEA_HepaRG_FAS: Life Technologies and Expression Analysis (LTEA) Assay for Fas cell surface death receptor (FAS) using HepaRG (AID 2283447); conditions: mRNA level, 48 h; actives raise or lower the signal
Method in brief: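 Differentiated HepaRG cells in serum-free induction medium were exposed 48 h to 8 half-log concentrations up to 100 uM in 0.5% DMSO, in duplicate. FAS mRNA was measured by qRT-PCR normalised to ACTB, GAPDH and POLR2A; bidirectional fit versus DMSO.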

[2] = read-out: Fatty acid synthase (Homo sapiens) (UniProt P49327); assay: LTEA_HepaRG_FASN: Life Technologies and Expression Analysis (LTEA) Assay for Fatty Acid Synthase (FASN) using HepaRG (AID 2283448); conditions: mRNA level, 48 h; actives raise or lower the signal
Method in brief: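 Transcript-level assay: HepaRG liver cells are treated for 48 h across an eight-point range topping at 100 uM, and FASN mRNA, normalized to three housekeeping genes, is compared with DMSO controls in both directions.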

[3] = read-out: Cyclin D2 (CCND2), CCND2 (gene 894); assay: LTEA_HepaRG_CCND2: Life Technologies and Expression Analysis (LTEA) Assay for Cyclin D2 (CCND2) using HepaRG (AID 2283449); conditions: mRNA level, 48 h; actives raise or lower the signal;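 further: CCND2 transcript measured by TaqMan qRT-PCR and normalised to three housekeeping genes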
Method in brief: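 Chemicals in 0.5% DMSO, eight half-log concentrations from 100 uM top, were applied in duplicate for 48 h to human HepaRG cells in serum-free induction medium. CCND2 mRNA by TaqMan qRT-PCR, normalised to ACTB/GAPDH/POLR2A; bidirectional fit versus DMSO.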

[4] = read-out: Cyclin Dependent Kinase Inhibitor 1A (CDKN1A), CDKN1A (gene 1026); assay: LTEA_HepaRG_CDKN1A: Life Technologies and Expression Analysis (LTEA) Assay for Cyclin Dependent Kinase Inhibitor 1A (CDKN1A) using HepaRG (AID 2283450); conditions: mRNA level, 48 h; actives raise or lower the signal
Method in brief: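 HepaRG, 48 h dosing, 8-pt half-log series from 100 uM top, 0.5% DMSO vehicle, duplicates. Readout: TaqMan qRT-PCR of CDKN1A transcript, housekeeping-normalized (ACTB, GAPDH, POLR2A). Up/down curve fit relative to DMSO.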

[5] = read-out: Cyclin D1 (CCND1), CCND1 (gene 595); assay: LTEA_HepaRG_CCND1: Life Technologies and Expression Analysis (LTEA) Assay for Cyclin D1 (CCND1) using HepaRG (AID 2283451); conditions: mRNA level, 48 h; actives raise or lower the signal
Method in brief: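 qRT-PCR (Fluidigm 96.96 array) read-out of transcript level, housekeeping-normalized (ACTB/GAPDH/POLR2A). HepaRG cells, 48 h chemical exposure, 8-point half-log series from 100 uM, 0.5% DMSO vehicle; gain or loss relative to DMSO baseline.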

[6] = read-out: catalase (CAT), CAT (gene 847); assay: LTEA_HepaRG_CAT: Life Technologies and Expression Analysis (LTEA) Assay for catalase (CAT) using HepaRG (AID 2283452); conditions: mRNA level, 48 h; actives raise or lower the signal
Method in brief: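 HepaRG cells in serum-free induction medium, 0.5% DMSO vehicle, exposed 48 h in duplicate over 8 half-log concentrations from 100 uM. CAT mRNA measured by qRT-PCR, normalized to ACTB, GAPDH, POLR2A; bidirectional fit versus DMSO.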

[7] = read-out: flavin-containing dimethylaniline monooxygenases 3 (FMO3), FMO3 (gene 2328); assay: LTEA_HepaRG_FMO3: Life Technologies and Expression Analysis (LTEA) Assay for flavin-containing dimethylaniline monooxygenases 3 (FMO3) using HepaRG (AID 2283453); conditions: mRNA level, 48 h; actives raise or lower the signal
Method in brief: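 HepaRG, 48 h exposure, 8-pt half-log series from 100 uM, 0.5% DMSO vehicle, duplicates; FMO3 transcript by Fluidigm TaqMan qRT-PCR, housekeeping-normalized; gain/loss fit vs DMSO.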

[8] = read-out: Cytochrome P450 (CYP1A1), CYP1A1 (gene 1543); assay: LTEA_HepaRG_CYP1A1: Life Technologies and Expression Analysis (LTEA) Assay for Cytochrome P450 (CYP1A1) using HepaRG (AID 2283454); conditions: mRNA level, 48 h; actives raise or lower the signal
Method in brief: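 qRT-PCR read-out: CYP1A1 transcript normalized to three housekeeping genes, fitted bidirectionally against 0.5% DMSO vehicle baseline. Human HepaRG cells, 48 h chemical exposure, 8-point half-log series topping at 100 uM.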

[9] = read-out: CFLAR gene, CFLAR (gene 8837); assay: LTEA_HepaRG_CFLAR: Life Technologies and Expression Analysis (LTEA) Assay for CFLAR gene using HepaRG (AID 2283455); conditions: mRNA level, 48 h; actives raise or lower the signal
Method in brief: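 Differentiated HepaRG cells in serum-free induction medium were exposed 48 h in duplicate to eight half-log concentrations up to 100 uM in 0.5% DMSO; mRNA measured by TaqMan qRT-PCR, normalized to ACTB, GAPDH, POLR2A; bidirectional fitting versus DMSO.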

[10] = read-out: Forkhead box O1 (FOXO1), FOXO1 (gene 2308); assay: LTEA_HepaRG_FOXO1: Life Technologies and Expression Analysis (LTEA) Assay for Forkhead box O1 (FOXO1) using HepaRG (AID 2283456); conditions: mRNA level, 48 h; actives raise or lower the signal
Method in brief: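 Differentiated HepaRG cells, in serum-free induction medium with 0.5% DMSO, exposed 48 h in duplicate to 8-point half-log series from 100 uM. FOXO1 mRNA measured by TaqMan qRT-PCR, normalized to ACTB, GAPDH, POLR2A; bidirectional fit versus DMSO.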

[11] = read-out: growth arrest and DNA damage 45 (GADD45A), GADD45A (gene 1647); assay: LTEA_HepaRG_GADD45A: Life Technologies and Expression Analysis (LTEA) Assay for growth arrest and DNA damage 45 (GADD45A) using HepaRG (AID 2283458); conditions: mRNA level, 48 h; actives raise or lower the signal
Method in brief: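 Human HepaRG liver cells are treated in duplicate for 48 h with chemicals in 0.5% DMSO, highest concentration 100 uM. Expression is read by qRT-PCR and analyzed in both directions against vehicle.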

[12] = read-out: Forkhead box O3 (FOXO3), FOXO3 (gene 2309); assay: LTEA_HepaRG_FOXO3: Life Technologies and Expression Analysis (LTEA) Assay for Forkhead box O3 (FOXO3) using HepaRG (AID 2283459); conditions: mRNA level, 48 h; actives raise or lower the signal
Method in brief: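 Differentiated human HepaRG cells, 48 h post-plating, exposed in duplicate for 48 h in serum-free induction medium; 8-point half-log series from 100 uM in 0.5% DMSO. FOXO3 mRNA by TaqMan qRT-PCR, normalized to ACTB/GAPDH/POLR2A; bidirectional fit versus DMSO.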

[13] = read-out: ABC Transporter (ABCB1), ABCB1 (gene 5243); assay: LTEA_HepaRG_ABCB1: Life Technologies and Expression Analysis (LTEA) Assay for ABC Transporter (ABCB1) using HepaRG (AID 2283460); conditions: mRNA level, 48 h; actives raise or lower the signal
Method in brief: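 HepaRG cells exposed in duplicate for 48 h in serum-free induction medium to eight half-log concentrations up to 100 uM in 0.5% DMSO. ABCB1 mRNA quantified by qRT-PCR, normalised to ACTB, GAPDH and POLR2A; fitted bidirectionally versus DMSO.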

[14] = read-out: growth arrest and DNA damage 45 (GADD45B), GADD45B (gene 4616); assay: LTEA_HepaRG_GADD45B: Life Technologies and Expression Analysis (LTEA) Assay for growth arrest and DNA damage 45 (GADD45B) using HepaRG (AID 2283461); conditions: mRNA level, 48 h; actives raise or lower the signal
Method in brief: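 qRT-PCR read-out (Fluidigm TaqMan, housekeeping-normalized) of mRNA change in human HepaRG cells after 48 h chemical exposure; 8-point curve, top 100 uM, half-log steps, 0.5% DMSO vehicle; gain or loss fitted relative to DMSO baseline.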

[15] = read-out: ABC Transporter (ABCC3), ABCC3 (gene 8714); assay: LTEA_HepaRG_ABCC3: Life Technologies and Expression Analysis (LTEA) Assay for ABC Transporter (ABCC3) using HepaRG (AID 2283462); conditions: mRNA level, 48 h; actives raise or lower the signal
Method in brief: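 qRT-PCR read-out of ABCC3 transcript, normalized to three housekeeping genes (ACTB, GAPDH, POLR2A), after 48 h chemical exposure of human HepaRG cells. Eight half-log concentrations, highest 100 uM, in 0.5% DMSO; gain or loss fitted relative to DMSO baseline.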

[16] = read-out: ABC Transporter (ABCB11), ABCB11 (gene 8647); assay: LTEA_HepaRG_ABCB11: Life Technologies and Expression Analysis (LTEA) Assay for ABC Transporter (ABCB11) using HepaRG (AID 2283463); conditions: mRNA level, 48 h; actives raise or lower the signal
Method in brief: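 Differentiated human HepaRG cells in serum-free induction medium, dosed in duplicate for 48 h. Eight-point half-log series from 100 uM in 0.5% DMSO; ABCB11 mRNA by qRT-PCR, normalized to ACTB, GAPDH, POLR2A, fitted bidirectionally versus DMSO.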

[17] = read-out: ABC Transporter (ABCC2), ABCC2 (gene 1244); assay: LTEA_HepaRG_ABCC2: Life Technologies and Expression Analysis (LTEA) Assay for ABC Transporter (ABCC2) using HepaRG (AID 2283464); conditions: mRNA level, 48 h; actives raise or lower the signal
Method in brief: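 qRT-PCR (TaqMan, Fluidigm array) read-out of ABCC2 mRNA, normalized to three housekeeping genes. Differentiated HepaRG cells were treated 48 h in serum-free induction medium with 8-point half-log series from 100 uM in 0.5% DMSO; curves fitted bidirectionally relative to DMSO.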

[18] = read-out: Broad substrate specificity ATP-binding cassette transporter ABCG2 (Homo sapiens) (UniProt Q9UNQ0); assay: LTEA_HepaRG_ABCG2: Life Technologies and Expression Analysis (LTEA) Assay for ABC Transporter (ABCG2) using HepaRG (AID 2283465); conditions: mRNA level, 48 h; actives raise or lower the signal
Method in brief: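 Differentiated HepaRG cells were exposed for 48 h in serum-free induction medium to 8 half-log concentrations, top 100 uM, in 0.5% DMSO. ABCG2 mRNA was measured by qRT-PCR, normalized to ACTB, GAPDH and POLR2A, with bidirectional fitting versus DMSO.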

[19] = biological target: rat Androgen Receptor (AR), Ar (gene 24208) (UniProt P15207); assay: NVS_NR_rAR: NovaScreen (NVS) Nuclear Receptor Binding Assay for rat Androgen Receptor (AR) (AID 2283366; active means hit-call score of the fitted dose curve at least 0.9, where 1 is the maximum)
Method in brief: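 Cell-free radioligand binding on extracts of prostate from testosterone-pretreated rats, read by filter-based scintillation counting 18 h after dosing. Loss of bound signal fitted positively versus DMSO; primary screen in duplicate at 25 uM, actives followed up in concentration series.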

[20] = biological target: Estrogen receptor (Homo sapiens) + Estrogen receptor beta (Homo sapiens) (UniProt P03372+Q92731); assay: OT_ER_ERaERb_0480: Odyssey Thera (OT) 8-hour HEK293T Protein-Complementation Assay for Estrogen Receptor-alpha/-beta Heterodimer (AID 2283352; active means hit-call score of the fitted dose curve at least 0.9, where 1 is the maximum)
Method in brief: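 Fluorescence intensity readout from a protein-fragment complementation reporter in HEK293T; ER-alpha/ER-beta LBD heterodimer. Dosing 8 h. Gain-of-signal fit relative to DMSO negative control; laser scanning cytometry of whole-well cell population.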

Measured: AC50

rat Androgen Receptor (AR), Ar (gene 24208), sequence (P15207 whole entry, looked up): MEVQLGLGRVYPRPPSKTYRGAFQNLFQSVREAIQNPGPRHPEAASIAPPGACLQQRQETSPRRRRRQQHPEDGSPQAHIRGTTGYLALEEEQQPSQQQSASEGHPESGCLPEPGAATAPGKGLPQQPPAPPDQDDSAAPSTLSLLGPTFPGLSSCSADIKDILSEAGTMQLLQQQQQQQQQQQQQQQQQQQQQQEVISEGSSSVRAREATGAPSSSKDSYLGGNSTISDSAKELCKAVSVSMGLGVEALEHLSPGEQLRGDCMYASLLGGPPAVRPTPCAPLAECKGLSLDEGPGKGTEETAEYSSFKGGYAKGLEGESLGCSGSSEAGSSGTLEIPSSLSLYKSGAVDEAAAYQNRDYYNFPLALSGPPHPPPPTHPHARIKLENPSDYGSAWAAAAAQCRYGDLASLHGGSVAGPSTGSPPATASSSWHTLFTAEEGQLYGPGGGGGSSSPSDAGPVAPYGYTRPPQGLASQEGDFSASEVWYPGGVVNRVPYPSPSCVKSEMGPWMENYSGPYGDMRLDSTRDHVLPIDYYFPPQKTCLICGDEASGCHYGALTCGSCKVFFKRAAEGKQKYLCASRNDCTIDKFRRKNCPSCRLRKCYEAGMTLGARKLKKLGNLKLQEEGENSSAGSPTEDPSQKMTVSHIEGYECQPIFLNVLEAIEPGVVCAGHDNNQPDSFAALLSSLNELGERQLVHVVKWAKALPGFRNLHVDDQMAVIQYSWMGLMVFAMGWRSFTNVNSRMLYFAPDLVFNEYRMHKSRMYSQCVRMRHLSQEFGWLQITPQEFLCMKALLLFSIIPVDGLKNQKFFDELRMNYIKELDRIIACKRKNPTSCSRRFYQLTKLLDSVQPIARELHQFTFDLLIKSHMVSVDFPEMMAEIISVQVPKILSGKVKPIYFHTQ
Broad substrate specificity ATP-binding cassette transporter ABCG2 (Homo sapiens), sequence (Q9UNQ0 whole entry, looked up): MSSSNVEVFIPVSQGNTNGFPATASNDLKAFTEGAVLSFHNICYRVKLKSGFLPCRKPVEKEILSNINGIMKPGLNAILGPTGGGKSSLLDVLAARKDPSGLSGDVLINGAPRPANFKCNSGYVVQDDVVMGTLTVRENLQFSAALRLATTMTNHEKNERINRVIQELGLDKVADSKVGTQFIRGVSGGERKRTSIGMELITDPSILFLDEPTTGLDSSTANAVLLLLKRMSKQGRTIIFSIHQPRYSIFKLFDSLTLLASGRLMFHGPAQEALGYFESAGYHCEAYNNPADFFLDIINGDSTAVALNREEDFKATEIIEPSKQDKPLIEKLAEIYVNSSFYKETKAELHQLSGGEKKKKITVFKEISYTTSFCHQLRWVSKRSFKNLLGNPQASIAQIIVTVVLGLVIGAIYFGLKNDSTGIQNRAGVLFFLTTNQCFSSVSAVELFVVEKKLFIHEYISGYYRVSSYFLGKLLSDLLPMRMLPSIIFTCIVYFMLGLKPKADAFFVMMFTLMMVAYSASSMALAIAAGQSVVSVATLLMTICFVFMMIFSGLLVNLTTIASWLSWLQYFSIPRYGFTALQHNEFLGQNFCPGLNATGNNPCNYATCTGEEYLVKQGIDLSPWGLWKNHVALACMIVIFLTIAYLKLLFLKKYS
Fatty acid synthase (Homo sapiens), sequence (P49327 whole entry, looked up): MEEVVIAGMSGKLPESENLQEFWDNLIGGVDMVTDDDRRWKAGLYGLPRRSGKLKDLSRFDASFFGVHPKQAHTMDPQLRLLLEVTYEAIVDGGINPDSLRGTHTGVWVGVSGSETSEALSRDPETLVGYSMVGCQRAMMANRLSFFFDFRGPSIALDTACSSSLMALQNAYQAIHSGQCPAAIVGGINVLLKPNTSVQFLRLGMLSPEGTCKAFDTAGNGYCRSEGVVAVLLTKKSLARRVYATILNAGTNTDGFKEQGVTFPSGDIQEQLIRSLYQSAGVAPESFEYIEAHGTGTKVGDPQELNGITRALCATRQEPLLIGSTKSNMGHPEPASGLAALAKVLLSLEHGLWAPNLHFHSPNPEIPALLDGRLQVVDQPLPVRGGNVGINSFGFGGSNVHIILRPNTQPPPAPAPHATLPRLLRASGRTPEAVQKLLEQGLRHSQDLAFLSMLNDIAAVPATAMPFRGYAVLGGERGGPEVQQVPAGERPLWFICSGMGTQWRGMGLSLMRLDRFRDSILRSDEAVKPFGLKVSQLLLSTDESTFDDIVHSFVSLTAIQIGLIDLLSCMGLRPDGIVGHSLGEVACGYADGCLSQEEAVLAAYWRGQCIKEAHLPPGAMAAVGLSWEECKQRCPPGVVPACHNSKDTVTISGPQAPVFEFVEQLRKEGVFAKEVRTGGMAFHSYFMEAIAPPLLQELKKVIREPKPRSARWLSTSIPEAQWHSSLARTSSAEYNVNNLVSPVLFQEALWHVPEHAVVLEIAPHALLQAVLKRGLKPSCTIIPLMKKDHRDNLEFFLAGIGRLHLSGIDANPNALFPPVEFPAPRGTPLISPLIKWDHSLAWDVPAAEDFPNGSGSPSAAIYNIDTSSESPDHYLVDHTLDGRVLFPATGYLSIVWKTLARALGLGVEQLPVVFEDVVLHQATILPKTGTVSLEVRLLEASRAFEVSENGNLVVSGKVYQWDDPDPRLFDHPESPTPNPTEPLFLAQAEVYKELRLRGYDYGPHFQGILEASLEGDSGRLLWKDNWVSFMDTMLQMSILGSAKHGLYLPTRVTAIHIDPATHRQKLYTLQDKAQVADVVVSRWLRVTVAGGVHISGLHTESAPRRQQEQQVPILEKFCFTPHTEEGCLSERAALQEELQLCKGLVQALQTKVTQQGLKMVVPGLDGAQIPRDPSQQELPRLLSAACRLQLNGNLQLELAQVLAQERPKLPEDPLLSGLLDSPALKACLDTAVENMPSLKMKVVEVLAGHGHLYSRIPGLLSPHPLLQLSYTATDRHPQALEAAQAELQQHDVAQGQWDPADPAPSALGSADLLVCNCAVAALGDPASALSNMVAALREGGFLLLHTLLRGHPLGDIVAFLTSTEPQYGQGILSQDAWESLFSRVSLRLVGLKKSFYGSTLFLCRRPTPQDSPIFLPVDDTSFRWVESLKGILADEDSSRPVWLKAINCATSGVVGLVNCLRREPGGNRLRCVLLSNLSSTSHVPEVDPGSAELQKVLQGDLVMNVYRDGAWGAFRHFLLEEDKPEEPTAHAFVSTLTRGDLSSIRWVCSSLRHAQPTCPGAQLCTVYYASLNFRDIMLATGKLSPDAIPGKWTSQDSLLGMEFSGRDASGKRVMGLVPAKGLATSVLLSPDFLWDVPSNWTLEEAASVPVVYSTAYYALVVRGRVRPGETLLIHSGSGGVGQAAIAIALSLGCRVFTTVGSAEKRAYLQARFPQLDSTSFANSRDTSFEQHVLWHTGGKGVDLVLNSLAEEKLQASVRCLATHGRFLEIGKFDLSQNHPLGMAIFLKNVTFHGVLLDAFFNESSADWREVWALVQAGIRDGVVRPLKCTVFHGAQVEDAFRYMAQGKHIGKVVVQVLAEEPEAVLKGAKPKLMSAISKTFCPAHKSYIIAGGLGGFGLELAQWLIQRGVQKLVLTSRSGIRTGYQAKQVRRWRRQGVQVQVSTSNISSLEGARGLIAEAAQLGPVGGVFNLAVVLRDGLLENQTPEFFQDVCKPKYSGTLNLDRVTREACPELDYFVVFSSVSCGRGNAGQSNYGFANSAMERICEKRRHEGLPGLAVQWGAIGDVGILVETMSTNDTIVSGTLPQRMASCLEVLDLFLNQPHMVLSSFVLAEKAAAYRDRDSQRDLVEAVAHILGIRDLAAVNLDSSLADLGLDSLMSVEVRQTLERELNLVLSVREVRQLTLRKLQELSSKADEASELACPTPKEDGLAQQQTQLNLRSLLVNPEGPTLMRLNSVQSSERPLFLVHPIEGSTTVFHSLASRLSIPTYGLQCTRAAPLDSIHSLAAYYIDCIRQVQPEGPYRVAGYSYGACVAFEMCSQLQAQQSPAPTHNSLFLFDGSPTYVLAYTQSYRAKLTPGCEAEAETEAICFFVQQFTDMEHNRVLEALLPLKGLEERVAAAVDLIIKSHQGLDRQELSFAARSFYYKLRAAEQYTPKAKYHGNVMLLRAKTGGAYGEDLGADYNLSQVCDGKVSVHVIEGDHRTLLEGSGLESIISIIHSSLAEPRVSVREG

CCC(C)=NO
active: [8] 49.8 µM
inactive: [1] | [2] | [3] | [4] | [5] | [6] | [7] | [9] | [10] | [11] | [12] | [13] | [14] | [15] | [16] | [17] | [18]

Cc1cc(-n2nc3ccc(Cl)cc3n2)c(O)c(C(C)(C)C)c1
inactive: [19]

C=C1CC[C@H]2C[C@@H]1C2(C)C
inactive: [20]
